Bioassay records as filed in PubChem BioAssay.
Shown are actives, neighbours in structure and some others; about 32% of the full set was active somewhere.
PostGolgi ctrl: yeast control strain growth, post-Golgi counter-screen; AID 738; actives 5% (n = 98,000); inhibition, % at 10 µM; efflux-deficient yeast background strain, growth absorbance A615, 16 h
CYP2C19 act: increases human CYP2C19 enzyme activity; recombinant CYP2C19, luciferin-H EGE luminescence; stronger effect = higher value; 0 = fully inhibited enzyme, 1 = untreated enzyme; activation factor at 5 µM; 96,000 tested, under 10 active; AID 1025;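 active = activation factor of at least 2 at 5 µM in the primary screen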;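 also: 0 = wells with 2.5 mM tranylcypromine and 1 = vehicle-only wells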
Target sequence (P33261 whole entry, looked up): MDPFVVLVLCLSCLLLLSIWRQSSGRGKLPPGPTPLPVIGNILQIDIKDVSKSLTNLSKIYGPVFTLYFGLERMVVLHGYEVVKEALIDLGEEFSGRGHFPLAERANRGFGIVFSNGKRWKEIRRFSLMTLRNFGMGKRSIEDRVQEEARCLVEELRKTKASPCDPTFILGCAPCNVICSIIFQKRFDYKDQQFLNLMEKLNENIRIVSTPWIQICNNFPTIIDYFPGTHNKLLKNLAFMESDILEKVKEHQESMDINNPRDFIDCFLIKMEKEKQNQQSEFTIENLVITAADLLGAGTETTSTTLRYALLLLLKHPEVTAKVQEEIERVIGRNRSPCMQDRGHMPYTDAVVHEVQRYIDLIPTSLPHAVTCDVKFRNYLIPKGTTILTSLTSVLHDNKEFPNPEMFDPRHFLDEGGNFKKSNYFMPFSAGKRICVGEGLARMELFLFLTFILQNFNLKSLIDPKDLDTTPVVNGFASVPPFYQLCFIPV
CYP2C19 inhib: human CYP2C19 inhibition | inhibition, % at 5 µM | actives 21% (n = 96,000) | AID 778 | P33261 | CYP2C19 Supersomes, luciferin-H EGE luminescence, 30 min;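 active = CYP2C19 inhibition above a set limit at 5 µM in the primary screen, cut at about 50% in these data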;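 also: plate controls were negative control wells for no effect and 2.5 mM tranylcypromine positive control for full effect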
CYP2C9 inh: inhibitors of human CYP2C9; P11712; CYP2C9 Supersomes, luciferin-H conversion, luminescence; inhibition, % at 5 µM; actives 20% (n = 96,000); AID 777;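 active = blocking of liver enzyme CYP2C9 beyond about 50% at 5 µM, limit read from the data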
PostGolgi yeast: growth inhibition of a yeast mutant, post-Golgi transport screen; post-Golgi transport phenotypic cell assay; inhibition, % at 10 µM; actives 0.9% (n = 98,000);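 also: yeast cells grown in 1536-well plates; yeast grown about 18 h at 30C before absorbance read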
CYP2C9 activ: activators of human CYP2C9; recombinant CYP2C9, luciferin-H conversion, luminescence; stronger effect = higher value; factor 1 = untreated enzyme, 0 = blocked; activation factor at 5 µM; actives 1.4% (n = 96,000);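 active = activation factor of 2 or more for CYP2C9 at a 5 µM dose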;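 also: 0 = sulfaphenazole-blocked wells and 1 = vehicle-only wells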
* marks the source's active call; other numbers are inactive results; . = no result given. Rule as the data show it, unless noted: active = inhibition above about 30%; inactive = the rest.

SMILES	PostGolgi ctrl	CYP2C19 act	CYP2C19 inhib	CYP2C9 inh	PostGolgi yeast	CYP2C9 activ
O=S(=O)(c1ccc2c(c1)OCCO2)N1CCC(c2nc3ccccc3s2)CC1	3	0.9	8	-31	-3	1.3
c1csc(C(c2nnnn2C2CCCC2)N2CCCC3(CCCCC3)C2)c1 (stereo not drawn)	8	0.9	14	56*	-11	0.4
COC(=O)CSc1nnc(CNC(=O)c2ccc(OC)cc2OC)n1C	1	1	-1	12	-5	0.9
O=C(O)C1CCCCC1C(=O)Nc1ccccc1Cl (stereo not drawn)	0	0.4	64*	46	-6	0.5
CCOC(=O)c1c(-c2ccc(C)o2)csc1NC(=O)CSc1ncn[nH]1	34*	0.4	61*	85*	1	0.1
CC(=O)c1cccc(NC(=O)c2ccc(Br)o2)c1	3	0.5	47	28	-3	0.7
O=S(=O)(NCC1CCCO1)c1cccc(S(=O)(=O)N2CCCC2)c1 (stereo not drawn)	6	0.9	8	1	3	1
Cc1nnc(N(Cc2ccco2)C(=O)c2cccc(C#N)c2)s1	10	0.5	48	27	-3	0.7
Cn1nnnc1SCC(=O)NC(=O)NCc1ccccc1	13	1	-2	-11	2	1.1
CCOC(=O)C(C(=O)Nc1cccc(C)c1)C1CCCCC1 (stereo not drawn)	6	0.2	82*	55*	3	0.4
COc1ccc(C(=O)/C=C\c2ccc(NC(=O)c3cccs3)cc2)cc1	20	0.8	19	5	-2	1
COc1ccc(S(=O)(=O)N(c2onc(C)c2Cl)S(=O)(=O)c2ccc(OC)cc2)cc1	-2	1	3	41	-7	0.6
O=C(NCc1cccnc1)c1cc(S(=O)(=O)N2CCCCC2)ccc1Cl	5	0.2	80*	94*	15	0.1
CC(NCC(O)COCc1cccs1)C1CC2CCC1C2 (stereo not drawn)	5	0.7	30	16	7	0.8
CC12CN(C(=O)c3ccco3)CC(c3ccccc3)(CN(C(=O)c3ccco3)C1)C2=O	3	.	.	.	6	.
CCn1c(=O)cc(OCC(=O)NCC2CCCO2)c2ccccc21 (stereo not drawn)	15	1	0	-23	-3	1.2
COc1cc2c(cc1OC)CN(C(=O)c1cc(S(=O)(=O)N3CCOCC3)ccc1Cl)CC2	1	0.9	7	15	-4	0.8
CCN(CC)c1ncc(C)c(=O)[nH]1	5	1	-2	-7	3	1.1
O=C(NCc1ccc(Cl)cc1)c1cnn2ccccc12	6	0.2	76*	-4	1	1
O=C(COC(=O)C1CCC1)Nc1ccc(Oc2ccccc2)cc1	-5	0.4	55*	-38	0	1.4
COC(=O)Cn1c(=O)cnc2ccccc21	-1	1.1	-5	-13	6	1.1
CCCCCn1c(=O)[nH]c2cc(C(=O)NCc3ccco3)ccc2c1=O	11	0.8	22	34	4	0.7
O=C(CN1CCN(C(=O)c2ccco2)CC1)Nc1ccccc1-c1ccccc1	10	0.2	76*	80*	-2	0.2
Cc1onc(-c2ccccc2Cl)c1C(=O)OCN1C(=O)c2ccccc2C1=O	5	0.4	56*	18	-9	0.8
COc1cc(C(=O)OCC(=O)Nc2ccc(F)cc2F)cc(OC)c1OC	-2	0.4	65*	33	0	0.7
SMILES	PostGolgi ctrl	CYP2C19 act	CYP2C19 inhib	CYP2C9 inh	PostGolgi yeast	CYP2C9 activ
COC(=O)[C@@H](NC(=O)NC1CCCc2ccccc21)C(C)C (stereo partly drawn)	4	0.9	6	3	5	1
O=c1[nH]c(SCc2n[nH]c(=S)n2-c2ccccc2)nc2sc3c(c12)CCC3	15	0.7	28	72*	1	0.3
Cc1ccc(S(=O)(=O)N2CCOCC2)cc1C(=O)Nc1ccccn1	9	1	1	5	2	0.9
O=S(=O)(c1ccc2c(c1)OCCO2)N1CCN(c2cccc(Cl)c2)CC1	27	0.1	89*	58*	-5	0.4
CCOC(=O)N1CCN(C(=O)C(CC(C)C)NC(=O)C2CCCCC2)CC1 (stereo not drawn)	-3	1	-1	-4	-4	1
CCC(C(=O)Nc1cc(C)nn1-c1nc(C)cc(C)n1)c1ccccc1 (stereo not drawn)	48*	0.9	14	34	17	0.7
CC1(C)Cc2ccccc2-c2nnc(SCC(=O)Nc3ccc4c(c3)OCO4)n21	-1	1	5	0	-8	1
O=c1c2ccccc2nc(/C=C/c2ccc([N+](=O)[O-])o2)n1CCCO	62*	0.8	16	11	91*	0.9
Cc1ccc(C)c(N(C(=O)Cn2nnc(-c3cccs3)n2)C(C(=O)NC2CCCC2)c2ccncc2)c1 (stereo not drawn)	-1	1	3	2	-8	1
O=C(Nc1ccc2nccnc2c1)c1cnccn1	15	0.5	51*	2	-2	1
O=C(O)C1C2CCC(C2)C1C(=O)Nc1nc2ccccc2s1 (stereo not drawn)	25	1	3	13	7	0.9
Brc1ccc2ncnc(NCc3ccco3)c2c1	13	0.7	29	21	-7	0.8
COc1ccc(-c2c(C#N)c(N)nc3c2CCc2ccccc2-3)cc1OC	44*	0.7	34	46	-1	0.5
c1ccc(-n2ncc3c(N4CCN(c5ccccn5)CC4)nc(N4CCCCCC4)nc32)cc1	23	0.8	18	27	-7	0.7
O=C1CCCC2=C1C(c1ccco1)Nc1ccc3ccccc3c12 (stereo not drawn)	16	0.9	14	-5	1	1
COc1cccc(NC(=O)CN2C(=O)COc3ccc(Cl)cc32)c1	7	0.1	92*	78*	4	0.2
COc1ccc(CN2C(=O)CCC2(C)C(=O)NC2CCCCCC2)cc1 (stereo not drawn)	5	1	3	-4	6	1
CC(=O)CCc1ccc(OC(=O)c2cccnc2)cc1	6	.	.	.	3	.
CCOC(=O)C1=C2N(C)c3ccccc3N2CCC1=O	6	1.1	-8	-10	-3	1.1
CCOC(=O)c1c(NC(=O)c2ccco2)n(C2CCCCC2)c2nc3ccccc3nc12	16	1	-3	55*	-5	0.5
N#Cc1cn(CC(=O)NCCc2c[nH]c3ccccc23)c2ccccc12	2	0.5	50*	66*	3	0.3
CCSc1ncnc2c1sc1nc(-c3ccco3)c3c(c12)CC(C)(C)OC3	32*	1.1	-12	9	14	0.9
COc1ccc(N(CC(=O)N2CCCCC2)S(=O)(=O)c2ccccc2)c(OC)c1	0	0.5	53*	49	-5	0.5
O=C(O)c1cc(=O)cc(C(=O)O)[nH]1	-2	1.2	-20	-16	-5	1.2
